# Assay results reported in PubChem BioAssay (NCI).
# Compounds without any hit were thinned out: in the full panel of roughly 79,000, 15% have a hit. Values without a mark were called inactive. Activity calls are given as the source filed them. No stated cut-off is given here; in the data, active means growth inhibition above about 70%; inactive means the rest.
# Tests used:
# [1] = NCI Yeast Anticancer Drug Screen. Data for the rad50 strain (AID 155);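 further: 0% = growth of vehicle-only cultures of the same strain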; settings: S. cerevisiae rad50 strain growth inhibition, hits give high values
# Procedure, shortened: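 Genetically altered yeast (DNA repair pathway); compound treatment; growth inhibition vs vehicle ctrl.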
# [2] = NCI Yeast Anticancer Drug Screen. Data for the mec2-1 strain (AID 157); settings: S. cerevisiae mec2-1 strain, hits give high values
# Procedure, shortened: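 Using mec2-1 yeast: add compound, measure growth, express inhibition versus vehicle-treated cultures.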
# [3] = NCI Yeast Anticancer Drug Screen. Data for the sgs1 mgt1 strain (AID 161);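 further: 0% = growth of cultures given vehicle only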; settings: S. cerevisiae sgs1 mgt1 strain, hits give high values
# Procedure, shortened: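 Growth of a repair-deficient yeast mutant was monitored after compound treatment and expressed as inhibition relative to vehicle-treated cultures.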
# [4] = NCI Yeast Anticancer Drug Screen. Data for the cln2 rad14 strain (AID 165);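 further: 0% = growth equal to vehicle treated cultures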; settings: S. cerevisiae cln2 rad14 strain, hits give high values
# Procedure, shortened: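 Yeast strain cln2 rad14, bearing defects in cell cycle control and DNA repair, serves as the test system; values reflect growth inhibition compared with vehicle.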
# [5] = NCI Yeast Anticancer Drug Screen. Data for the bub3 strain (AID 167); settings: S. cerevisiae bub3 mutant strain, hits give high values
# Procedure, shortened: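 Yeast carrying a defined mutation is treated with each compound, and growth is compared with that of vehicle-exposed cells to give inhibition.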
# [6] = NCI Yeast Anticancer Drug Screen. Data for the mlh1 rad18 strain (AID 175); settings: S. cerevisiae mlh1 rad18 strain growth inhibition, hits give high values
# Procedure, shortened: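 Steps: expose repair-defective yeast to compound; measure growth; express inhibition against vehicle-treated controls.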
# [7] = at 5.0 µM (retest, dose inferred, filed as 0.5)
# [8] = at 50.0 µM (retest, dose inferred, filed as 5.0)
SMILES,"growth inhibition [1, 7]","growth inhibition [1, 8]",growth inhibition ([1]; at 50.0 µM),"growth inhibition [2, 7]","growth inhibition [2, 8]",growth inhibition ([2]; at 50.0 µM),"growth inhibition [3, 7]","growth inhibition [3, 8]",growth inhibition ([3]; at 50.0 µM),"growth inhibition [4, 7]","growth inhibition [4, 8]",growth inhibition ([4]; at 50.0 µM),"growth inhibition [5, 7]","growth inhibition [5, 8]",growth inhibition ([5]; at 50.0 µM),"growth inhibition [6, 7]","growth inhibition [6, 8]",growth inhibition ([6]; at 50.0 µM)
OC(CCl)c1ccc2ccc3c(c2c1)Nc1ccccc1S3 (configuration not stated),0%,80% (active),80.4% (active),-1%,88% (active),97.2% (active),2%,83% (active),97.2% (active),-1%,75% (active),78.8% (active),4%,87% (active),87.9% (active),-1%,86% (active),96.5% (active)
O=C(CBr)Nc1ccc(Cc2ccc(NC(=O)CBr)cc2)cc1,11%,-4%,97.3% (active),20%,0%,98.7% (active),35%,-4%,98.2% (active),24%,-2%,97.1% (active),17%,0%,98.1% (active),25%,1%,97.2% (active)
ClC1=C(Cl)C(Cl)(Cl)C(Cl)(Cl)C1(Cl)Cl,55%,7%,99.7% (active),49%,99% (active),99.5% (active),59%,62%,99.7% (active),31%,98% (active),98% (active),41%,98% (active),99.4% (active),84% (active),99% (active),99.2% (active)
CCCCN(CCCC)C(=O)c1ccc(OC(=O)OCC)c(OC)c1,4%,6%,56.9%,0%,10%,37%,2%,31%,49.8%,4%,17%,8.8%,2%,24%,85.1% (active),-2%,29%,17%
COc1ccc2ccccc2c1/C=C/C(=O)c1ccccc1,-3%,34%,54.6%,7%,43%,19.4%,11%,47%,42.4%,-19%,40%,56.2%,-8%,58%,46%,1%,72% (active),46.4%
Fc1ccc(CN2COc3c(ccc4cccnc34)C2)cc1,-5%,32%,59.4%,-2%,17%,27.1%,2%,34%,62.4%,3%,70% (active),41.2%,-5%,50%,77% (active),-1%,57%,9.45%
O=[N+]([O-])C1CCCC(C2=CSC3CCCCC3N2)C1 (configuration not stated),5%,-7%,48.2%,-21%,10%,80.8% (active),-26%,-2%,63.4%,-4%,16%,11.1%,1%,29%,86% (active),-24%,36%,37.9%
Cc1cc(S(=O)(=O)Nc2n[nH]c(-c3ccccn3)n2)c(S)cc1Cl,-10%,92% (active),73.8% (active),27%,84% (active),53.8%,18%,88% (active),55%,-4%,85% (active),49%,-29%,93% (active),69.3%,0%,88% (active),56%
C/C(=N/NC(=O)C[n+]1ccccc1)C(CN(CC(C)C)CC(C)C)C(=O)Nc1ccc(C)cc1C (configuration not stated),5%,5%,30.1%,-10%,-10%,40.2%,5%,5%,8.65%,5%,5%,41%,12%,12%,58%,6%,6%,70.2% (active)
COC1=C2C[C@@H](C)C[C@@H](OC)[C@@H](O)[C@H](C)/C=C(\C)[C@@H](OC(N)=O)[C@H](OC)/C=C\C=C(/C)C(=O)NC(=CC1=O)C2=O,61%,88% (active),85.8% (active),81% (active),91% (active),89.7% (active),86% (active),92% (active),91.5% (active),56%,85% (active),84.8% (active),84% (active),88% (active),89.7% (active),69%,85% (active),90% (active)
O=C(CCl)NC(=O)N(/N=C/c1ccco1)c1ccccc1,-1%,52%,44.8%,3%,60%,47%,-4%,38%,55.2%,1%,24%,-16.1%,3%,83% (active),59.2%,3%,68%,58%
Cn1c(=O)c2c(nc(OCC(C)(C)C)n2C)n(C)c1=O,4%,2%,-5.2%,0%,5%,10.9%,3%,-1%,26.1%,9%,8%,8.75%,0%,3%,16.9%,-13%,3%,23.8%
COc1c2c(cc3ccc(=O)oc13)C(Cl)C(Cl)O2 (configuration not stated),7%,97% (active),77.7% (active),4%,98% (active),84.8% (active),10%,98% (active),92.8% (active),-16%,97% (active),18.9%,9%,98% (active),91.2% (active),14%,97% (active),97.7% (active)
c1ccc2c(c1)oc1cc3ccncc3cc12,43%,96% (active),96.8% (active),11%,86% (active),86.3% (active),3%,83% (active),94.8% (active),9%,89% (active),92% (active),24%,94% (active),96% (active),14%,92% (active),95.2% (active)
NNc1ccc2ccccc2n1,-4%,98% (active),87.5% (active),1%,93% (active),52.5%,3%,99% (active),46.2%,6%,52%,86.9% (active),14%,99% (active),93.2% (active),19%,99% (active),93.4% (active)
Cc1ccc(S(=O)(=O)N/N=C2\CC(C)OC3=C2CCCCCC3)cc1 (configuration not stated),13%,95% (active),75.5% (active),0%,94% (active),79.3% (active),1%,93% (active),61.1%,-3%,92% (active),77.5% (active),1%,95% (active),75.6% (active),31%,95% (active),67.8%
O=[N+]([O-])C(=C(Nc1ccccc1)Nc1ccccc1)C(Cl)=C(Cl)Cl,97% (active),100% (active),89.2% (active),98% (active),100% (active),93% (active),92% (active),99% (active),89.2% (active),91% (active),100% (active),90.7% (active),94% (active),100% (active),91.5% (active),99% (active),100% (active),85.7% (active)
CC(=O)c1c(-c2ccco2)c(C#N)c(=S)n(C2OC(CO)C(O)C(O)C2O)c1-c1ccccc1 (configuration not stated),-9%,12%,32.9%,-4%,17%,49.6%,0%,44%,58.5%,14%,28%,35.2%,8%,20%,50.8%,-25%,45%,62.6%
Cn1nc(-c2ccccc2NC(=O)C(F)(F)F)c(=O)n(C)c1=S,-3%,37%,56.9%,3%,21%,43.9%,14%,25%,50.5%,-3%,14%,33.6%,4%,27%,27.7%,0%,34%,73.9% (active)
